High-throughput results as filed in PubChem.
Only some compounds are listed: those with a hit (about 12% of all), similar ones and a draw of the others.
BAZ2B inh: qHTS Assay for Inhibitors of BAZ2B. Bromodomain adjacent to zinc finger domain protein 2B (Homo sapiens), Q9UIF8. actives 4.4% (n = 360,000). Potency, µM (highest dose often 114 µM), for inactives: at the top dose activity change, negative = inhibition, most hits filed as inhibitors. AlphaScreen BAZ2B-H3K14Ac peptide displacement; further: on the % scale 0 is the no-effect control and ±100 the full control effect; nearly all actives have a fitted effect of over 60% in size
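AlphaScreen displacement of biotin-H3(5-23)K14Ac peptide (50 nM final) from BAZ2B (50 nM final) in PBS pH 7.4, 0.01% Tween-20; complex preformed 30 min RT, then compounds (top 110 uM) 30 min RT, beads 20 min dark.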
Sfp PPTase inh: qHTS Assay for Inhibitors of Bacillus subtilis Sfp phosphopantetheinyl transferase (PPTase). 4'-phosphopantetheinyl transferase ffp (Bacillus subtilis), Q9F4F7. Biochemical Sfp PPTase activity, qHTS. AID 1490, 2009. actives 3.5% (n = 310,000). Potency, µM, without a hit: largest response in the series, negative = inhibition, hits mostly inhibitors;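 further: the enzyme is Sfp with the accession as filed and its product quenches rhodamine fluorescence; 0% = enzyme reaction without inhibitor and -100% = no enzyme wells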
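With Hepes-Na pH 7.6 buffer containing 10 mM MgCl2, Sfp (15 nM) modified BHQ-2-YbbR (12.5 uM) using rhodamine-CoA (5 uM). Two reads 30 minutes apart at 525/598 nm yielded each well's rate.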
G9a inh: qHTS Assay for Inhibitors of Histone Lysine Methyltransferase G9a | Histone-lysine N-methyltransferase EHMT2 (Homo sapiens), Q96KQ7 | G9a H3K9 monomethylation, AlphaScreen, 2 h | Potency, µM (top dose mostly 102 µM), without a hit: at the top dose activity, negative = inhibition, most hits filed as inhibitors | actives 8.8% (n = 350,000) | AID 504332, 2011; further: on the % scale 0 is the no-effect control and ±100 the full control effect; nearly all actives have a fitted effect of over 75% in size
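G9a (20 nM) was preincubated 15 min with compound, then reacted 2 h at room temperature with 500 nM biotin-H3K9 peptide and 20 µM SAM. Monomethyl-H3K9 detected by AlphaScreen using anti-H3K9me1 antibody.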
L3MBTL1 inh: qHTS Assay for the Inhibitors of L3MBTL1; actives 0.66% (n = 230,000); Lethal(3)malignant brain tumor-like protein 1 (Homo sapiens), Q9Y468; AlphaScreen L3MBTL1–H3K9me1 peptide binding; AID 485360, 2010; Potency, µM (titrated, usually from 57.1 µM), without a hit: top-dose activity, negative = inhibition, actives largely listed as inhibitors; further: on the % scale 0 is the no-effect control and ±100 the full control effect; nearly all actives have a fitted effect of over 60% in size
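Displacement of a biotinylated histone H3(1-15) peptide monomethylated at Lys9 (75 nM) from L3MBTL1 (50 nM) was measured by AlphaScreen after a 30 min room-temperature compound incubation; cefsulodin titration served as intraplate control.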
HP1b chromo inh: HTS for Inhibitors of HP1-beta Chromodomain Interactions with Methylated Histone Tails; Chromobox protein homolog 1 (Homo sapiens), P83916; AlphaScreen HP1-beta / biotin-H3K9me3 peptide binding; Potency, µM (top dose mostly 114 µM), without a hit: at the top dose activity change, negative = inhibition, actives largely listed as inhibitors; actives 0.56% (n = 390,000); further: nearly all actives have a fitted effect of over 70% in size
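Compound inhibition of the preformed complex between 50 nM HP1-beta and 50 nM biotinylated H3K9me3 peptide was read by AlphaScreen. Buffer was PBS pH 7.4 with 0.01% Tween-20. Incubations ran 30 min at room temperature, with 10 ug/mL donor/acceptor beads.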
JMJD2A Tudor: qHTS Assay for Inhibitors of JMJD2A-Tudor Domain | Lysine-specific demethylase 4A (Homo sapiens), O75164 | AlphaScreen JMJD2A-Tudor / H3K4me3 peptide binding | Potency, µM (titrated, usually from 114 µM), for the others: at the top dose activity change, negative = inhibition, actives largely listed as inhibitors | actives 4.4% (n = 390,000) | AID 504339, 2011; further: on the % scale 0 is the no-effect control and ±100 the full control effect; nearly all actives have a fitted effect of over 50% in size
Target sequence (O75164 whole entry, looked up, the tested form may be a part): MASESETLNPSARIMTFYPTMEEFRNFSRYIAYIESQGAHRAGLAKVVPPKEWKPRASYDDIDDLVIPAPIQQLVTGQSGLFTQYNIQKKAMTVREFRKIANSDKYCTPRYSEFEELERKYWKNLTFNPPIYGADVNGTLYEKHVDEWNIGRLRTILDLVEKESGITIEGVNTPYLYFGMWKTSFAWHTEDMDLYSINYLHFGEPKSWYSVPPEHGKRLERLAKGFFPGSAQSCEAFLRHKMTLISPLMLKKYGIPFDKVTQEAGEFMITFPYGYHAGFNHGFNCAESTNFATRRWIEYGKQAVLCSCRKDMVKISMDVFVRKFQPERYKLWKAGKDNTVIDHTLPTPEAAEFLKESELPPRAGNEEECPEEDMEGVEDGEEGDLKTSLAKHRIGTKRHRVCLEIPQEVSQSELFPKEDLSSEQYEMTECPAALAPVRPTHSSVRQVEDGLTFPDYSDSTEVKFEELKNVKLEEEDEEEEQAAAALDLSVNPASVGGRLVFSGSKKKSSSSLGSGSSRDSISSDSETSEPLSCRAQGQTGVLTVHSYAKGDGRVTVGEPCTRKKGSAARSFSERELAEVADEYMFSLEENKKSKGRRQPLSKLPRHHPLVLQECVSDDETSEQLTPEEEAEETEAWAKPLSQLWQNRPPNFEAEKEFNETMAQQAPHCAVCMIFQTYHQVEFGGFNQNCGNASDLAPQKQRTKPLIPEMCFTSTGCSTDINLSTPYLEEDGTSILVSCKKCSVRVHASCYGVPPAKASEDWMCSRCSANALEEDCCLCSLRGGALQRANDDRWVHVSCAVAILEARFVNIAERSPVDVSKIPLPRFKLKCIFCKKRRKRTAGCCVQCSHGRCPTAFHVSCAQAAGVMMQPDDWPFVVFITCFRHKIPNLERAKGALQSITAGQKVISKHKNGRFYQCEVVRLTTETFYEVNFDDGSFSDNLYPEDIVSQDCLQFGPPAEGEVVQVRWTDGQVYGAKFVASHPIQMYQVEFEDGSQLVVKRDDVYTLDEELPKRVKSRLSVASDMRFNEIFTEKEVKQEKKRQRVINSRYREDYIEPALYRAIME
* marks the source's active call; other numbers are inactive results; ? = inconclusive; . = no result given; [ ] = remark or other dose. The call rests on the fitted dose curve; in most records, active means well fitted curve in the direction sought with a large enough effect; inconclusive means small, poorly fitted or top-dose-only effect, or another doubt; inactive means no such curve, though single readings can be large; an effect the other way counts as inactive or inconclusive. Potency means the concentration at half of the fitted maximal effect.

SMILES | BAZ2B inh | Sfp PPTase inh | G9a inh | L3MBTL1 inh | HP1b chromo inh | JMJD2A Tudor
Cc1ccccc1-n1c(-c2csc(C)c2C)n[nH]c1=S | -9% | -11% | 1µM* | -7% | 22% | 50µM*
Cn1cc(Br)c(C(=O)Nc2sc3c(c2C(N)=O)CCCC3)n1 | -5% | -28% | 35µM* | . | -10% | -19%
NCC(=O)Nc1cccc(-c2nn3c(=O)cc(N4CCNCC4)nc3s2)c1 | . | . | . | . | . | -21%
CCCS(=O)(=O)Nc1cc2c(cc1NCc1ccccc1)n(C)c(=O)n2C | 50µM* | . | 16µM* | . | 11% | -26%
COc1cc(O)c(C(=O)O)c(O)c1 | . | 7% | . | . | . | .
Cc1cccc(-n2c(C)nc3cc(C(=O)NCc4ccc5c(c4)OCO5)ccc32)c1 | ? | -18% | 45µM* | -10% | 4% | -34%
O=C1/C(=C/c2cccc(Cl)c2)SC(=S)N1CCC(=O)N1CCCCC1CCO (stereo not given) | 28µM* | -11% | . | . | 22% | -11%
CCOc1cc(CNCCc2ccccc2)ccc1OCC(=O)NC(C)(C)C | -2% | 3% | 2% | -1% | ? | ?
CCCN(CCC)CC(O)Cn1cc(/C=C/C(=O)c2ccc(C)cc2)c2ccccc21 (stereo not given) | 22µM* | . | -54%[59 µM] | . | -1% | ?
CCCc1nc(N)sc1C(=O)OCC | 1% | -18% | ? | 0% | 14% | -5%
Cc1cccc2cc3c(N)c(C(=O)N4CCc5ccccc54)sc3nc12 | -7% | 1% | 1.4µM* | 4% | 25% | -22%
COCCn1c(Cc2ccccc2)nnc1SCC(=O)Nc1ccccc1 | -12% | 20% | . | 0% | 44% | -5%
COc1ccc(C(c2nnnn2Cc2ccc(F)cc2)N2CCN(c3ccc(OC)cc3)CC2)cc1 (stereo not given) | ? | ? | 32µM* | ? | ? | ?
O=C(O)C1C2CCC(O2)C1C(=O)Nc1ccc(OC(F)F)cc1 (stereo not given) | 2% | -10% | -12% | 6% | 19% | -18%
Cc1onc(NC(=O)NC(=O)c2ccccc2F)c1Br | -9% | 13% | . | . | 19% | -5%
